The structures appear in SMILES notation.

For this assay, the target named is T1, Methionyl-tRNA synthetase, putative (Leishmania donovani (strain BPK282A1)) (UniProt E9BF75).
T1 sequence (whole entry): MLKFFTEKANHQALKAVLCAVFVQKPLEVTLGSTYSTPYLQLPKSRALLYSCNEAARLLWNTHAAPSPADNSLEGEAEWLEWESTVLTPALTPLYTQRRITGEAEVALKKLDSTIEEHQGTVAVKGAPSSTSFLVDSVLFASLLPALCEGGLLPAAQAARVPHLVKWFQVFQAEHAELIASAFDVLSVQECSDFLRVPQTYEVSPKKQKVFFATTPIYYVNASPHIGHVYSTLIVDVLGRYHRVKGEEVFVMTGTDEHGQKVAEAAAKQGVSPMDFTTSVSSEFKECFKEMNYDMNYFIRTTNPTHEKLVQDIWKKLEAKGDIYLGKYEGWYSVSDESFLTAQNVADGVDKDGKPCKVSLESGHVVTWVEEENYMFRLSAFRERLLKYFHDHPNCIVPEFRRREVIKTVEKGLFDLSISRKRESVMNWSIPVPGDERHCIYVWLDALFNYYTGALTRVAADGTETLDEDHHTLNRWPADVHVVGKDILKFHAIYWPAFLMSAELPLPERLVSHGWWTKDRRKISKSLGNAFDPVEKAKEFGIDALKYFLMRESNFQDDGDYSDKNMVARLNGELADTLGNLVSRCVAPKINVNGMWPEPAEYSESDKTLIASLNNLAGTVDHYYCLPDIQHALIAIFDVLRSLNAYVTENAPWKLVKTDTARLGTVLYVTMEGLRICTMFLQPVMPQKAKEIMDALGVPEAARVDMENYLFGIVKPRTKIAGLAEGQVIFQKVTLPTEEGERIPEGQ
As to the kind of experiment: Leishmania donovani Methionine tRNA synthetase (LdMetRS):v7. Dose response assay. Format: functional. Also noted: conc 80 nM, time 150 minutes.

In turn, `OCCNc1nccc(Nc2cccc(F)c2)n1` came in with a PXC50 (MAX_EFFECT 6.168224299) below 4, a PXC50 (MAX_EFFECT 6.404958678) below 4 and a PXC50 (MAX_EFFECT 9.691629956) below 4.

With `CN(C)S(=O)(=O)c1cccnc1Nc1cccc(C(F)(F)F)c1`, the PXC50 is below 4 (MAX_EFFECT 3.964757709), below 4 (MAX_EFFECT 9.867172676) and below 4 (MAX_EFFECT -2.272727273).

Turning to `OCCCNc1nccc(Nc2cccc(F)c2)n1`, the PXC50 is below 4 (MAX_EFFECT 2.056074766), below 4 (MAX_EFFECT 11.40142518) and below 4 (MAX_EFFECT 18.45493562).

Regarding `CN(C)c1nc(Nc2ccc(F)c(F)c2)nc2c1cnn2C`, the PXC50 by setting is: (BOTTOM 0.0, HILLSLOPE 0.943271721, MAX_EFFECT 54.1567696, TOP 49.71942024) 6.12; (BOTTOM 0.0, HILLSLOPE 1.040792015, MAX_EFFECT 59.65665236, TOP 50.11386445) 6.1; (BOTTOM 0.0, HILLSLOPE 1.064354186, MAX_EFFECT 50.0967118, TOP 49.52260288) 6.2.

Turning to `CCc1nc(NCCCC(=O)O)c2c3c(sc2n1)CCC3`, the PXC50 runs as follows: (MAX_EFFECT 7.808564232) below 4; (MAX_EFFECT 8.905852417) below 4.

Turning to `CNS(=O)(=O)c1cccnc1Nc1cccc(C(F)(F)F)c1`, the PXC50 was below 4 (MAX_EFFECT 3.524229075), below 4 (MAX_EFFECT 5.165289256) and below 4 (MAX_EFFECT 6.451612903).

In the case of `COCCN(Cc1sccc1C)c1nc(C)nc2sccc12`, the PXC50 is, setting by setting: (MAX_EFFECT 12.79373368) below 4; (MAX_EFFECT 17.23237598) below 4.

Turning to `OC1CCc2cc(Cl)cc(Cl)c21` (centres undefined), the PXC50 is below 3 (MAX_EFFECT 6.26349892) and below 3 (MAX_EFFECT 9.69581749).

Consider `NS(=O)(=O)c1cccnc1Nc1cc(F)cc(C(F)(F)F)c1`, for which the PXC50 reads like this: (MAX_EFFECT 3.956834532) below 4; (MAX_EFFECT 8.551068884) below 4; (MAX_EFFECT 8.583690987) below 4.

Consider `COC(=O)CNC(=O)c1cccc(C(=O)N(C)c2ccccc2)c1`, for which the PXC50 by setting is: (MAX_EFFECT 1.22591944) below 4; (MAX_EFFECT 1.449275362) below 4; (MAX_EFFECT -3.401360544) below 4.

In the case of `CNc1nc(Nc2ccc(F)c(F)c2)nc2c1cnn2C`, the PXC50 was found to be 5.22 (BOTTOM 0.870209489, HILLSLOPE 0.808254997, MAX_EFFECT 89.4026975, TOP 100.0); 5.16 (BOTTOM 6.300791226, HILLSLOPE 0.864616698, MAX_EFFECT 89.69957082, TOP 97.1703974); 5.35 (BOTTOM -2.296989521, HILLSLOPE 0.747850258, MAX_EFFECT 89.3111639, TOP 97.09484857).

Consider `NC1CCN(C2CCN(c3ccc(-c4ccco4)cc3)CC2)CC1`, for which the PXC50 reads like this: (MAX_EFFECT 34.50087566) below 4; (MAX_EFFECT 44.89795918) below 4; (MAX_EFFECT 51.44927536) below 4.

With `Cn1ncc2c(NCCO)nc(NCCS(C)(=O)=O)nc21`, the PXC50 reads like this: (MAX_EFFECT 5.936073059) below 4; (MAX_EFFECT 10.75471698) below 4; (MAX_EFFECT 32.3699422) below 4.

As for `O=C(CC1CCCCC1)N1CCC(c2ncc3c(n2)CCNC3)CC1`, the PXC50 (MAX_EFFECT 14.51247166) was below 4 and the PXC50 (MAX_EFFECT 29.90654206) is below 4.

For the molecule `Cc1cc(NCCO)nc(Nc2ccc(F)c(F)c2)n1`, the PXC50 was 4.84 (BOTTOM 2.753913498, HILLSLOPE 0.759187316, MAX_EFFECT 87.41092637, TOP 100.0); 4.62 (BOTTOM 8.051339334, HILLSLOPE 0.840494555, MAX_EFFECT 84.97854077, TOP 109.6160526); 4.84 (BOTTOM -3.669323527, HILLSLOPE 0.810726137, MAX_EFFECT 81.68224299, TOP 99.92002792).

Consider `CCc1nc(N2CCN(c3ccccn3)CC2)c2c3c(sc2n1)CCC3`, for which the PXC50 reads like this: (MAX_EFFECT 39.95098039) below 4; (MAX_EFFECT 40.86538462) below 4.

On to `O=C(O)CC1COCCN1C(=O)C1(c2ccc(Cl)cc2)CCC1` (centres undefined), for which the PXC50 was below 4 (MAX_EFFECT 1.360544218), below 4 (MAX_EFFECT 1.449275362) and below 4 (MAX_EFFECT 4.378283713).

Turning to `NS(=O)(=O)c1cc(Cl)cc(Cl)c1`, the PXC50 is below 3 (MAX_EFFECT 24.26470588), below 3 (MAX_EFFECT 31.80778032) and below 2.7 (MAX_EFFECT 47.99235182).

As for `OCCNc1nc(Nc2ccc(F)c(F)c2)nc2[nH]ncc12`, the PXC50 worked out at 5.11 (BOTTOM 3.46805435, HILLSLOPE 2.296919563, MAX_EFFECT 68.49315068, TOP 65.56498053); 5.22 (BOTTOM 8.366568489, HILLSLOPE 1.390922894, MAX_EFFECT 66.79316888, TOP 71.6605159); 5.31 (BOTTOM -5.242433447, HILLSLOPE 1.269255479, MAX_EFFECT 62.45283019, TOP 64.77487353).

Take `CS(=O)(=O)N1CCN(c2ccc3ccc(C(=O)NCC4CCCO4)cn23)CC1` (centres undefined): the PXC50 is 4.63 (BOTTOM -3.857720999, HILLSLOPE 1.705839216, MAX_EFFECT 57.40402194, TOP 63.01150798) and 4.86 (BOTTOM -4.829130924, HILLSLOPE 1.927262902, MAX_EFFECT 52.15311005, TOP 54.22060795).

In the case of `Cc1ccc(N2CCC3(CN(Cc4cccs4)CCC3(F)F)C2)nn1` (centres undefined), the PXC50 is below 4 (MAX_EFFECT 4.988662132) and below 4 (MAX_EFFECT 10.8411215).

For the molecule `NS(=O)(=O)c1cccc(Nc2ncccc2S(N)(=O)=O)c1`, the PXC50 is below 4 (MAX_EFFECT 9.108159393), below 4 (MAX_EFFECT 16.73553719) and below 4 (MAX_EFFECT 21.14537445).

In turn, `NC(=O)c1cccnc1Nc1cccc(S(N)(=O)=O)c1` displayed a PXC50 (MAX_EFFECT 5.69259962) below 4, a PXC50 (MAX_EFFECT 12.33480176) below 4 and a PXC50 (MAX_EFFECT 15.08264463) below 4.

On to `CNC(=O)CNc1nc(Nc2ccc(F)c(F)c2)nc2c1cnn2C`, for which the PXC50 is, setting by setting: (BOTTOM -2.014141631, HILLSLOPE 0.719425381, MAX_EFFECT 67.11798839, TOP 100.0) 4.45; (BOTTOM -2.647341189, HILLSLOPE 0.864486673, MAX_EFFECT 64.80686695, TOP 100.0) 4.36; (BOTTOM -5.796593818, HILLSLOPE 0.871793388, MAX_EFFECT 66.50831354, TOP 100.0) 4.35.

Regarding `Cc1nc(Cc2ccc(F)cc2)cc(C2COCCN2)n1` (centres undefined), the PXC50 was 4.12 (BOTTOM 2.29407011, HILLSLOPE 1.165905826, MAX_EFFECT 59.72222222, TOP 100.0); 4.05 (BOTTOM 7.218737982, HILLSLOPE 1.406075807, MAX_EFFECT 57.71812081, TOP 100.0); below 4 (MAX_EFFECT 41.7677643).

Turning to `NCC1Cc2cc(-c3nccc(N4CCC(O)CC4)n3)cc(Cl)c2O1` (centres undefined), the PXC50 by setting is: (BOTTOM 2.296775574, HILLSLOPE 1.512300698, MAX_EFFECT 82.17821782, TOP 96.63760695) 4.5; (BOTTOM 6.226174125, HILLSLOPE 1.41403245, MAX_EFFECT 85.50724638, TOP 100.0) 4.49; (BOTTOM -3.72600926, HILLSLOPE 1.42983, MAX_EFFECT 83.15412186, TOP 100.0) 4.35.

For the molecule `c1cc(-c2ccc3c(c2)CCC32CCN(c3nncs3)CC2)co1`, the PXC50 came to 4.31 (BOTTOM 1.725579768, HILLSLOPE 1.730442881, MAX_EFFECT 81.97573657, TOP 100.0); 4.55 (BOTTOM 2.845642281, HILLSLOPE 1.539467031, MAX_EFFECT 93.05555556, TOP 100.0); 4.52 (BOTTOM 5.084669568, HILLSLOPE 1.629318142, MAX_EFFECT 90.60402685, TOP 100.0).

For the molecule `Cn1ncc2c(NCCO)nc(NCc3cccc(F)c3)nc21`, the PXC50 is below 4 (MAX_EFFECT 8.142493639), below 4 (MAX_EFFECT 8.301886792) and below 4 (MAX_EFFECT 9.649122807).

On to `COc1cccc(-c2noc3c2CN(c2ncnc4c2CCC4)CC3)c1`, for which the PXC50 is below 4 (MAX_EFFECT 38.4057971), below 4 (MAX_EFFECT 40.13605442) and below 4 (MAX_EFFECT 45.70928196).

On to `Cc1cnn(CCNCc2c(C)nn(CCO)c2C)c1`, for which the PXC50 (MAX_EFFECT 2.721088435) is below 4, the PXC50 (MAX_EFFECT 5.072463768) was below 4 and the PXC50 (MAX_EFFECT 8.23117338) was below 4.

For the molecule `Cc1cnn(CCNCc2c(C)nn(-c3ccccc3)c2C)c1`, the PXC50 is, setting by setting: (MAX_EFFECT 6.52173913) below 4; (MAX_EFFECT 6.802721088) below 4; (MAX_EFFECT 12.78458844) below 4.

Molecule `Cn1ncc2c(NCC(F)F)nc(Nc3ccc(F)c(F)c3)nc21` had a PXC50 (BOTTOM 1.581546444, HILLSLOPE 1.045254628, MAX_EFFECT 85.66037736, TOP 91.59899261) of 5.09; a PXC50 (BOTTOM 2.845790401, HILLSLOPE 0.765565912, MAX_EFFECT 91.60305344, TOP 108.0932569) of 4.86; a PXC50 (BOTTOM 5.50929664, HILLSLOPE 0.80038345, MAX_EFFECT 90.35087719, TOP 108.0671509) of 4.81.

For the origin of these results see ChEMBL document CHEMBL3988442, “University of Dundee, Small-Polar-MMV Screening Library” (2021).
